Laboratory results published in PubChem BioAssay (NCATS).
Inconclusive results are not listed. Active and inactive are the calls of the source. Calls follow the shape of the dose curve; as a rule, active = well fitted curve in the direction sought with a large enough effect; inconclusive = small, poorly fitted or top-dose-only effect, or another doubt; inactive = no such curve, though single readings can be large; an effect the other way counts as inactive or inconclusive.

How the values were obtained:
MKL-1 = assay: qHTS assay to identify novel small-molecules to repurpose for Merkel cell carcinoma treatment (AID 1296009); conditions: MCC and control cell lines, CellTiter-Glo viability, 72 h; series mostly up to 46 µM; also: nearly all actives have a fitted effect of over 60% in size
Method in brief: (§1)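 Dose-response viability screen; 72 hr exposure at 37 degree celsius; CellTiter-Glo added, 10 min room temperature, luminescence read; RLUs scaled between no-cell and DMSO wells.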

MKL-2 = assay: as above; conditions: MCC and control cell lines, CellTiter-Glo viability, 72 h; series mostly up to 46 µM
Method in brief: as §1

NIH3T3 = assay: as above; conditions: MCC and control cell lines, CellTiter-Glo viability, 72 h; at 44.8 µM (top of the series) unless noted
Method in brief: as §1

UISO = assay: as above; conditions: MCC and control cell lines, CellTiter-Glo viability, 72 h; series mostly up to 46 µM
Method in brief: as §1

WaGa = assay: as above; conditions: MCC and control cell lines, CellTiter-Glo viability, 72 h; series mostly up to 46 µM
Method in brief: as §1

C33A = assay: Primary qHTS to identify gynecologic anti-cancer compounds using libraries of approved drugs and bioactive compounds (AID 1345084); conditions: Gynecologic cancer cell panel viability, ATPlite luminescence, 48 h; series mostly up to 57.5 µM; also: nearly all actives have a fitted effect of over 55% in size
Method in brief: (§2)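 Cytotoxicity screen measuring ATP content by luciferase luminescence. Each compound is applied at five concentrations for 48 h at 37 C with 5% CO2.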

CAOV3 = assay: as above; conditions: Gynecologic cancer cell panel viability, ATPlite luminescence, 48 h; series mostly up to 57.5 µM
Method in brief: as §2

CASKI = assay: as above; conditions: Gynecologic cancer cell panel viability, ATPlite luminescence, 48 h; series mostly up to 57.5 µM
Method in brief: as §2

Es-2 = assay: as above; conditions: Gynecologic cancer cell panel viability, ATPlite luminescence, 48 h; series mostly up to 57.5 µM
Method in brief: as §2

HeLa = assay: as above; conditions: Gynecologic cancer cell panel viability, ATPlite luminescence, 48 h; series mostly up to 57.5 µM
Method in brief: as §2
% is scaled to controls: 0 for no effect and ±100 for the full control effect.

C[C@]12C=CC(=O)C=C1CC[C@H]1[C@@H]3C[C@@H](O)[C@](O)(C(=O)CO)[C@@]3(C)C[C@H](O)[C@@]12F
inactive: Potency (MKL-1) | Potency (MKL-2) | outcome (NIH3T3) | Potency (UISO) | Potency (WaGa) | Potency (C33A) | Potency (CAOV3) | Potency (CASKI) | Potency (Es-2) | Potency (HeLa)

C[C@@H](O)[C@H]1C(=O)N2C(C(=O)O)=C(SCCN=CN)C[C@H]12
inactive: Potency (MKL-1) | Potency (MKL-2) | Potency (UISO) | Potency (WaGa) | Potency (C33A) | Potency (CAOV3) | Potency (CASKI) | Potency (Es-2) | Potency (HeLa)

CN1CCN(CC(=O)N2c3ccccc3C(=O)Nc3cccnc32)CC1
inactive: activity change, negative = cytotoxicity (MKL-1) -1.15% [at 4.84 µM] | activity change, negative = cytotoxicity (MKL-2) 15.9% [at 4.84 µM] | activity change, negative = cytotoxicity (UISO) 0.833% [at 4.84 µM] | activity change, negative = cytotoxicity (WaGa) 4.82% [at 4.84 µM] | activity change, negative = cytotoxicity (C33A) -17.4% [at 6.55 µM] | activity change, negative = cytotoxicity (CAOV3) 6.09% [at 6.55 µM] | activity change, negative = cytotoxicity (CASKI) 7.9% [at 6.55 µM] | activity change, negative = cytotoxicity (Es-2) 2.19% [at 6.55 µM] | activity change, negative = cytotoxicity (HeLa) 1.94% [at 6.55 µM]

NC(=Nc1ccccc1)Nc1ccccc1
inactive: Potency (MKL-1) | Potency (MKL-2) | outcome (NIH3T3) inactive [at 92 µM] | Potency (UISO) | Potency (WaGa) | Potency (C33A) | Potency (CAOV3) | Potency (CASKI) | Potency (Es-2) | Potency (HeLa)

C(=C\c1ccccc1)/CN1CCN(C(c2ccccc2)c2ccccc2)CC1
inactive: Potency (MKL-1) | Potency (MKL-2) | Potency (UISO) | Potency (WaGa) | Potency (C33A) | Potency (CAOV3) | Potency (CASKI) | Potency (Es-2) | Potency (HeLa)

NC(N)=NC(=O)Cc1c(Cl)cccc1Cl
inactive: Potency (MKL-1) | Potency (MKL-2) | Potency (UISO) | Potency (WaGa) | Potency (C33A) | Potency (CAOV3) | Potency (CASKI) | Potency (Es-2)

CC(=O)Nc1nnc(S(N)(=O)=O)s1
inactive: Potency (MKL-1) | Potency (MKL-2) | outcome (NIH3T3) | Potency (UISO) | Potency (WaGa) | Potency (C33A) | Potency (CAOV3) | Potency (CASKI) | Potency (Es-2) | Potency (HeLa)

O=C(O)CN(CCOCCOCCN(CC(=O)O)CC(=O)O)CC(=O)O
inactive: activity change, negative = cytotoxicity (MKL-1) 14.4% [at 0.597 µM] | activity change, negative = cytotoxicity (MKL-2) 9.35% [at 0.597 µM] | activity change, negative = cytotoxicity (UISO) 21.4% [at 0.597 µM] | activity change, negative = cytotoxicity (WaGa) 12.3% [at 0.597 µM] | activity change, negative = cytotoxicity (C33A) 11.2% [at 0.462 µM] | activity change, negative = cytotoxicity (CAOV3) 7.4% [at 0.462 µM] | activity change, negative = cytotoxicity (CASKI) 2.67% [at 0.462 µM] | activity change, negative = cytotoxicity (Es-2) -1.06% [at 0.462 µM]

CN=C(NC#N)NCCSCc1nc[nH]c1C
inactive: Potency (MKL-1) | Potency (MKL-2) | Potency (UISO) | Potency (WaGa) | Potency (C33A) | Potency (CAOV3) | Potency (CASKI) | Potency (Es-2) | Potency (HeLa)

OCCN1CCN(CCCN2c3ccccc3C=Cc3ccccc32)CC1
inactive: Potency (MKL-1) | Potency (MKL-2) | outcome (NIH3T3) | Potency (UISO) | Potency (C33A) | Potency (CAOV3) | Potency (CASKI) | Potency (Es-2) | Potency (HeLa)

CC(C)(C)NCC(O)c1cc(O)cc(O)c1 (configuration not stated)
inactive: Potency (MKL-1) | Potency (MKL-2) | Potency (UISO) | Potency (WaGa) | Potency (C33A) | Potency (CAOV3) | Potency (CASKI) | Potency (Es-2) | Potency (HeLa)

CC1=NS(=O)(=O)c2cc(Cl)ccc2N1
inactive: Potency (MKL-1) | Potency (MKL-2) | outcome (NIH3T3) | Potency (UISO) | Potency (WaGa) | Potency (C33A) | Potency (CAOV3) | Potency (CASKI) | Potency (Es-2) | Potency (HeLa)

N[C@@H](COP(=O)(O)O)C(=O)O
inactive: Potency (MKL-1) | Potency (MKL-2) | Potency (UISO) | Potency (WaGa) | Potency (C33A) | Potency (CAOV3) | Potency (CASKI) | Potency (Es-2)

CC(N=C(NC#N)Nc1ccncc1)C(C)(C)C (configuration not stated)
inactive: Potency (MKL-1) | Potency (MKL-2) | Potency (UISO) | Potency (WaGa) | Potency (C33A) | Potency (CAOV3) | Potency (CASKI) | Potency (Es-2)

CN(C)[C@@H]1C(=O)C(C(N)=O)=C(O)[C@@]2(O)C(=O)C3=C(O)c4c(O)ccc(Cl)c4[C@@H](O)[C@H]3C[C@@H]12
inactive: Potency (MKL-1) | Potency (MKL-2) | outcome (NIH3T3) | Potency (UISO) | Potency (WaGa) | Potency (C33A) | Potency (CAOV3) | Potency (CASKI) | Potency (Es-2) | Potency (HeLa)

Brc1c(NC2=NCCN2)ccc2nccnc12
inactive: Potency (MKL-1) | Potency (MKL-2) | Potency (UISO) | Potency (WaGa) | Potency (C33A) | Potency (CAOV3) | Potency (CASKI) | Potency (Es-2) | Potency (HeLa)

NC(Cc1ccc(Cl)cc1)C(=O)O (configuration not stated)
inactive: activity change, negative = cytotoxicity (MKL-1) 8.15% [at 0.597 µM] | activity change, negative = cytotoxicity (MKL-2) 20% [at 0.597 µM] | activity change, negative = cytotoxicity (UISO) 36.5% [at 0.597 µM] | activity change, negative = cytotoxicity (WaGa) 12.8% [at 0.597 µM] | activity change, negative = cytotoxicity (C33A) 13.6% [at 0.462 µM] | activity change, negative = cytotoxicity (CAOV3) 0.059% [at 0.462 µM] | activity change, negative = cytotoxicity (CASKI) 7.36% [at 0.462 µM] | activity change, negative = cytotoxicity (Es-2) 1.05% [at 0.462 µM] | activity change, negative = cytotoxicity (HeLa) 14.4% [at 0.462 µM]

CNC1(C)C2CCC(C2)C1(C)C (configuration not stated)
inactive: Potency (MKL-1) | Potency (MKL-2) | outcome (NIH3T3) | Potency (UISO) | Potency (WaGa) | Potency (C33A) | Potency (CAOV3) | Potency (CASKI) | Potency (Es-2) | Potency (HeLa)

CCn1cc(C(=O)O)c(=O)c2cc3c(cc21)OCO3
inactive: Potency (MKL-1) | Potency (MKL-2) | Potency (UISO) | Potency (WaGa) | Potency (C33A) | Potency (CAOV3) | Potency (CASKI) | Potency (Es-2)

CCO/C([O-])=N/c1c[n+](N2CCOCC2)no1
inactive: Potency (MKL-1) | Potency (MKL-2) | Potency (UISO) | Potency (WaGa) | Potency (C33A) | Potency (CAOV3) | Potency (CASKI) | Potency (Es-2)

CC(=O)[C@@]1(O)CC[C@H]2[C@@H]3CCC4=CC(=O)CC[C@]4(C)[C@H]3CC[C@@]21C
inactive: Potency (MKL-1) | Potency (MKL-2) | Potency (UISO) | Potency (WaGa) | Potency (C33A) | Potency (CAOV3) | Potency (CASKI) | Potency (Es-2) | Potency (HeLa)

COc1ccc(CN(CCN(C)C)c2ccccn2)cc1
inactive: Potency (MKL-1) | Potency (MKL-2) | Potency (UISO) | Potency (WaGa) | Potency (C33A) | Potency (CAOV3) | Potency (CASKI) | Potency (Es-2)
